The structures appear in SMILES notation. This is part of a sample that, as a whole, favours compounds with a hit. Of some 83,000 tested, about 20% had one in any assay.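 In brief: 96-well plates, 48 h treatment, single concentration, percent growth endpoint.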 Unmarked numbers belong to inactive results. Active and inactive are the calls of the source. Rule for the calls: active = growth percent below 10; inactive = the rest.

The record followed here is PubChem BioAssay (NCI).

Some test systems named below: T-47D breast; MDA-MB-435 melanoma; SW-620 colon; HCT-116 colon; HCC-2998 colon; KM12 colon; MCF7 breast; BT-549 breast.
What all share (assay): NCI-60 one-dose screen, 48 h (100 = growth as untreated, 0 = no growth, -100 = all killed)
Common to all, as to details: 10 µM

Regarding `CC(C)c1ccc(C(C)C(=O)N(CC2=C(C(C)c3ccccn3)c3ccccc3C2)C(C)C)cc1` (stereo unspecified), the growth in the experiment with T-47D breast is 13.3%; in the experiment with MDA-MB-435 melanoma, 44.1%; with SW-620 colon, 31.3%; in the experiment on HCT-116 colon, 11.1%; in the experiment with HCC-2998 colon, 37.3%; in the experiment on KM12 colon, 37.5%.

With `O=C(c1ccccc1)N(C(=O)c1ccccc1)N1CCCC1`, the growth is 99.9% with T-47D breast; 116% in the experiment on MDA-MB-435 melanoma; 100% in the experiment on SW-620 colon; 105% in the experiment with MCF7 breast; 106% in the experiment with HCT-116 colon; 107% in the experiment on KM12 colon.

With `Cc1ccc(NC(=O)N2CCCCC2)cc1[N+](=O)[O-]`, the growth is 121% with T-47D breast; 92.9% in the experiment with MCF7 breast; 94.7% with HCT-116 colon; 103% in the experiment on HCC-2998 colon; 111% in the experiment with KM12 colon.

On to `CN(C)c1nc(N)c2nccnc2n1`, for which the growth was 104% in the experiment with T-47D breast; 106% in the experiment on MDA-MB-435 melanoma; 99.2% in the experiment on SW-620 colon; 96% with MCF7 breast; 104% in the experiment with HCT-116 colon; 101% in the experiment on KM12 colon.

Take `NNC(=O)Oc1c(Cl)cc(Cl)cc1[N+](=O)[O-]`: the growth was 98.5% with T-47D breast; 107% in the experiment with MDA-MB-435 melanoma; 105% in the experiment with SW-620 colon; 87.9% with MCF7 breast; 102% in the experiment on HCT-116 colon; 103% in the experiment with HCC-2998 colon. Also, in the experiment on KM12 colon, the growth was 106%.

Turning to `CCN(CC)CCOc1cccc2c1C(=O)c1cccc(OCCN(CC)CC)c1C2=O`, the growth with T-47D breast was 92.2%; in the experiment with MDA-MB-435 melanoma, 32.5%; with MCF7 breast, 9.16% (active); in the experiment on HCT-116 colon, 7.44% (active); with HCC-2998 colon, 54.7%; in the experiment with KM12 colon, 33.9%.

With `Cc1noc(C)c1CSc1ccccc1C(=O)N1CCN(c2cccc(C(F)(F)F)c2)CC1`, the growth in the experiment on BT-549 breast is 61%; with MDA-MB-435 melanoma, 82.6%; with SW-620 colon, 86.5%; with MCF7 breast, 79.4%; in the experiment with HCT-116 colon, 55.3%; with HCC-2998 colon it was 93.6%. In addition, the growth in the experiment on KM12 colon is 79.2%.

As for `CC1=NN(C(=O)c2nn(-c3ccc(Cl)cc3)cc2O)C(=O)C1`, the growth with T-47D breast was 48.5%; with MDA-MB-435 melanoma, 59.8%; in the experiment with MCF7 breast it was 52.4%; in the experiment with HCT-116 colon, 28.5%; with HCC-2998 colon, 54.1%; in the experiment with KM12 colon, 49%.

On to `CN(C)CCOc1ccccc1NC1=C(Cl)C(=O)C(Nc2ccccc2OCCN(C)C)=C(Cl)C1=O`, for which the growth with T-47D breast is -37.6% (active); in the experiment with MDA-MB-435 melanoma it was 86.4%; with MCF7 breast, -53.9% (active); in the experiment on HCT-116 colon it was -75.3% (active); in the experiment with HCC-2998 colon it was 101%; in the experiment on KM12 colon it was 93.6%.

As for `Oc1cccc(-c2nc3sccn3c2-c2ccncn2)c1`, the growth in the experiment on BT-549 breast was 110%; in the experiment on MDA-MB-435 melanoma it was 46%; with SW-620 colon, 108%; with MCF7 breast, 76.7%; in the experiment with HCT-116 colon it was 97.3%; in the experiment with HCC-2998 colon, 111%. Also, the growth with KM12 colon is 107%.

With `O=[N+]([O-])c1cc(Cl)cc(Cl)c1O`, the growth in the experiment on T-47D breast was 93%; with MDA-MB-435 melanoma, 98.5%; in the experiment on SW-620 colon it was 103%; with HCT-116 colon, 93.5%; with HCC-2998 colon, 105%; in the experiment with KM12 colon it was 98.9%.

For `S=C1N(c2ccccc2)CN(C2CCCCC2)CN1c1ccccc1`, the growth is 94.3% in the experiment on T-47D breast; 104% with SW-620 colon; 88.7% with MCF7 breast; 102% with HCT-116 colon; 102% in the experiment with HCC-2998 colon; 110% with KM12 colon.

With `COc1cc2c(cc1OC)C(C(CCCCCC(CCC(C)C)C1NCCc3cc(OC)c(OC)cc31)CCC(C)C)NCC2` (stereo unspecified), the growth was -85.2% (active) with T-47D breast; -83.8% (active) in the experiment on SW-620 colon; -92.7% (active) in the experiment with MCF7 breast; -100% (active) in the experiment with HCT-116 colon; -94.2% (active) in the experiment on HCC-2998 colon; -97% (active) in the experiment with KM12 colon.

As for `O=C(CCCCC(=O)Oc1c(Cl)cc(Cl)cc1[N+](=O)[O-])Oc1c(Cl)cc(Cl)cc1[N+](=O)[O-]`, the growth in the experiment on T-47D breast is 102%; in the experiment with MDA-MB-435 melanoma, 103%; in the experiment with SW-620 colon, 112%; with MCF7 breast, 86.3%; in the experiment with HCT-116 colon, 101%; in the experiment on HCC-2998 colon it was 103%. In the experiment on KM12 colon, the growth was 99.7%.

As to `CCC(CC)n1c(C)cc(=O)n1C(CC)CC`, the growth with BT-549 breast was 122%; in the experiment on MDA-MB-435 melanoma, 102%; in the experiment on SW-620 colon it was 105%; in the experiment on MCF7 breast it was 105%; in the experiment with HCT-116 colon, 105%; with HCC-2998 colon it was 105%. In addition, the growth with KM12 colon was 115%.

On to `O=C1C=C(Nc2cccc(Br)c2)c2ccccc2C1=O`, for which the growth in the experiment on BT-549 breast is 14.7%; with MDA-MB-435 melanoma, -25.2% (active); in the experiment on SW-620 colon, 29.7%; with MCF7 breast it was 21%; with HCT-116 colon, 52%; in the experiment on HCC-2998 colon it was 75.5%. Also, the growth in the experiment on KM12 colon was 32.6%.

As for `COc1ccc(-c2cc(-c3ccc(Cl)cc3)nc(SCCCC(=O)NO)n2)cc1OC`, the growth in the experiment with T-47D breast was 15%; in the experiment on MDA-MB-435 melanoma it was 19.6%; in the experiment on SW-620 colon, 9.88% (active); in the experiment with HCT-116 colon it was 5.45% (active); in the experiment with HCC-2998 colon, -50.7% (active); with KM12 colon, 21.7%.

Turning to `COc1cc(C2CC(c3ccc4c(c3)OCO4)=NN2c2ccccc2)cc(OC)c1OC` (stereo unspecified), the growth in the experiment on BT-549 breast was 71.9%; in the experiment on MDA-MB-435 melanoma, 30.7%; with SW-620 colon it was 89.4%; with MCF7 breast, 87.4%; with HCT-116 colon, 93.5%; with HCC-2998 colon, 83.2%. In addition, the growth with KM12 colon was 60.9%.

On to `C#CCOc1c(OC)cc(C(=O)/C(C)=C/c2cccc(N=[N+]=[N-])c2)cc1OC`, for which the growth with BT-549 breast was 11.4%; with MDA-MB-435 melanoma it was -19% (active); with SW-620 colon, 36.5%; in the experiment with MCF7 breast, 16.4%; in the experiment with HCT-116 colon it was 6.9% (active); in the experiment with HCC-2998 colon, 21.4%. Also, the growth in the experiment with KM12 colon is 26.6%.
